Assay in all cases: PBM; 200 nM protein, PBS
Settings in all cases: dsDNA, one strand shown

The target of test [1] is HOXB4 (Homo sapiens, UniProt P17483 148-234).
In test [2] the target is HOXB4 (Homo sapiens, UniProt P17483 148-234, V174I).
Test [3] deals with ALX1 (Homo sapiens, UniProt Q15699 118-204, L144V).
Test [4] has as its target ALX1 (Homo sapiens, UniProt Q15699 118-204, L144R).
Test [5] has as its target ALX1 (Homo sapiens, UniProt Q15699 118-204).
Test [6] addresses MSX2 (Homo sapiens, UniProt P35548 130-214, R199I).
The target in test [7] is MSX2 (Homo sapiens, UniProt P35548 130-214).
Sequence of MSX2 (Homo sapiens, UniProt P35548 130-214) (P35548 130-214): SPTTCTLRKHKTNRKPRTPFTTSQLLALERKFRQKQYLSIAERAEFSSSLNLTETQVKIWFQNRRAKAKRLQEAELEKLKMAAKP
The target in test [8] is MSX2 (Homo sapiens, UniProt P35548 130-214, F161Y).
Sequence of MSX2 (Homo sapiens, UniProt P35548 130-214, F161Y) (P35548 130-214 F161Y): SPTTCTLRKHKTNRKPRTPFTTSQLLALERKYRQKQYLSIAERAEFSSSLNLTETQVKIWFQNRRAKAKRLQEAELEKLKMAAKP
The target in test [9] is PROP1 (Homo sapiens, UniProt O75360 56-141).
Sequence of PROP1 (Homo sapiens, UniProt O75360 56-141) (O75360 56-141): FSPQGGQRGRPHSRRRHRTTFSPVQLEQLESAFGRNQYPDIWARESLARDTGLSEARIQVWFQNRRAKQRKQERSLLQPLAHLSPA
In test [10] the target is PROP1 (Homo sapiens, UniProt O75360 56-141, R99H).
Sequence of PROP1 (Homo sapiens, UniProt O75360 56-141, R99H) (O75360 56-141 R99H): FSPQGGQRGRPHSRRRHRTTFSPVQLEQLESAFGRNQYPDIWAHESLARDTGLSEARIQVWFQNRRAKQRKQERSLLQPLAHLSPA
Test [11] has as its target PROP1 (Homo sapiens, UniProt O75360 56-141, F88S).
Test [12] has as its target ALX3 (Homo sapiens, UniProt O95076 139-225, N203Q).
Test [13] deals with HOXD13 (Homo sapiens, UniProt P35453 263-343, T313R).
Sequence of HOXD13 (Homo sapiens, UniProt P35453 263-343, T313R) (P35453 263-343 T313R): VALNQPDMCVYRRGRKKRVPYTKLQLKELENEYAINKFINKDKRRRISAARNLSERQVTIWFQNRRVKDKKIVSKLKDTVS
In test [14] the target is HOXD13 (Homo sapiens, UniProt P35453 263-343).
Sequence of HOXD13 (Homo sapiens, UniProt P35453 263-343) (P35453 263-343): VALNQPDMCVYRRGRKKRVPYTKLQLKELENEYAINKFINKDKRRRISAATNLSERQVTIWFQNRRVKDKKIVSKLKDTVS
For test [15], the target named is ALX3 (Homo sapiens, UniProt O95076 139-225).
Sequence of ALX3 (Homo sapiens, UniProt O95076 139-225) (O95076 139-225): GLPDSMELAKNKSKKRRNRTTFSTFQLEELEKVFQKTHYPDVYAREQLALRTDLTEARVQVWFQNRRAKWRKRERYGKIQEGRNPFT
The target in test [16] is ALX3 (Homo sapiens, UniProt O95076 139-225, L168Q).
Sequence of ALX3 (Homo sapiens, UniProt O95076 139-225, L168Q) (O95076 139-225 L168Q): as the sequence (O95076 139-225) above, with L30Q counted along it
Test [17] has as its target HOXD13 (Homo sapiens, UniProt P35453 263-343, T313A).
Test [18] addresses ALX3 (Homo sapiens, UniProt O95076 139-225, L168V).
Test [19] concerns the target ALX3 (Homo sapiens, UniProt O95076 139-225, N203S).

Sequence of HOXB4 (Homo sapiens, UniProt P17483 148-234) (P17483 148-234): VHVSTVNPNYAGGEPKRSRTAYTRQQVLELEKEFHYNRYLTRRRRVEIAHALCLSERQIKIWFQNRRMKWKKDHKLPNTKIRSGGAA
Sequence of MSX2 (Homo sapiens, UniProt P35548 130-214, R199I) (P35548 130-214 R199I): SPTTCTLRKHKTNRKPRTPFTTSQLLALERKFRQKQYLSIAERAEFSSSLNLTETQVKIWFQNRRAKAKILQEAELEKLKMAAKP
Sequence of ALX3 (Homo sapiens, UniProt O95076 139-225, N203Q) (O95076 139-225 N203Q): as the sequence (O95076 139-225) above, with N65Q counted along it
Sequence of HOXB4 (Homo sapiens, UniProt P17483 148-234, V174I) (P17483 148-234 V174I): as the sequence (P17483 148-234) above, with V27I counted along it
Sequence of ALX3 (Homo sapiens, UniProt O95076 139-225, N203S) (O95076 139-225 N203S): as the sequence (O95076 139-225) above, with N65S counted along it
Sequence of ALX3 (Homo sapiens, UniProt O95076 139-225, L168V) (O95076 139-225 L168V): as the sequence (O95076 139-225) above, with L30V counted along it
Sequence of ALX1 (Homo sapiens, UniProt Q15699 118-204, L144V) (Q15699 118-204 L144V): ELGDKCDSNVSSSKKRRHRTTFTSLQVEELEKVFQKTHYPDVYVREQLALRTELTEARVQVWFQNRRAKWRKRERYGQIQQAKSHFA
Sequence of HOXD13 (Homo sapiens, UniProt P35453 263-343, T313A) (P35453 263-343 T313A): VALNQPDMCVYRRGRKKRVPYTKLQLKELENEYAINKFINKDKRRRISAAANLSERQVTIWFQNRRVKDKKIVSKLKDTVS
Sequence of ALX1 (Homo sapiens, UniProt Q15699 118-204) (Q15699 118-204): as the sequence (Q15699 118-204 L144V) above, with V27L counted along it
Sequence of PROP1 (Homo sapiens, UniProt O75360 56-141, F88S) (O75360 56-141 F88S): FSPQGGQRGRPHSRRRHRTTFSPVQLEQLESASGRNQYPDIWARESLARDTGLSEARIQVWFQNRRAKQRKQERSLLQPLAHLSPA
Sequence of ALX1 (Homo sapiens, UniProt Q15699 118-204, L144R) (Q15699 118-204 L144R): as the sequence (Q15699 118-204 L144V) above, with V27R counted along it

As for CGGGATGC, the binding signal with HOXB4 [1] is 7.47 upbm affinity estimate (log intensity, higher = more binding, comparable within an allelic series); with HOXB4 [2], 7.57 upbm affinity estimate (log intensity, higher = more binding, comparable within an allelic series); with ALX1 [3], 6.54 upbm affinity estimate (log intensity, higher = more binding, comparable within an allelic series); in the test with ALX1 [4], 6.46 upbm affinity estimate (log intensity, higher = more binding, comparable within an allelic series); with ALX1 [5], 6.51 upbm affinity estimate (log intensity, higher = more binding, comparable within an allelic series).
For the sequence CCGGGTTC, the binding signal was 7.62 upbm affinity estimate (log intensity, higher = more binding, comparable within an allelic series) with HOXB4 [1] and 7.65 upbm affinity estimate (log intensity, higher = more binding, comparable within an allelic series) in the test with HOXB4 [2].
For CCTGCGTC, the binding signal with HOXB4 [1] is 7.55 upbm affinity estimate (log intensity, higher = more binding, comparable within an allelic series); with HOXB4 [2], 7.44 upbm affinity estimate (log intensity, higher = more binding, comparable within an allelic series).
For AAAATTAC, the binding signal with HOXB4 [1] is 11.3 upbm affinity estimate (log intensity, higher = more binding, comparable within an allelic series); in the test with HOXB4 [2], 11.7 upbm affinity estimate (log intensity, higher = more binding, comparable within an allelic series).
Consider CGTGCCGC, for which the binding signal with HOXB4 [1] was 7.33 upbm affinity estimate (log intensity, higher = more binding, comparable within an allelic series); in the test with HOXB4 [2], 7.57 upbm affinity estimate (log intensity, higher = more binding, comparable within an allelic series); in the test with MSX2 [6], 9.41 upbm affinity estimate (log intensity, higher = more binding, comparable within an allelic series); with MSX2 [7] it was 9.35 upbm affinity estimate (log intensity, higher = more binding, comparable within an allelic series); with MSX2 [8], 9.43 upbm affinity estimate (log intensity, higher = more binding, comparable within an allelic series).
Take CGCCGACG: the binding signal was 7.65 upbm affinity estimate (log intensity, higher = more binding, comparable within an allelic series) in the test with HOXB4 [1] and 7.86 upbm affinity estimate (log intensity, higher = more binding, comparable within an allelic series) with HOXB4 [2].
ATCTATAA: the binding signal with HOXB4 [1] was 11 upbm affinity estimate (log intensity, higher = more binding, comparable within an allelic series); in the test with HOXB4 [2], 11.1 upbm affinity estimate (log intensity, higher = more binding, comparable within an allelic series).
As for GAACATAA, the binding signal is 10.5 upbm affinity estimate (log intensity, higher = more binding, comparable within an allelic series) with HOXB4 [1] and 10.7 upbm affinity estimate (log intensity, higher = more binding, comparable within an allelic series) with HOXB4 [2].
Regarding ATAAGCGC, the binding signal in the test with HOXB4 [1] is 9.9 upbm affinity estimate (log intensity, higher = more binding, comparable within an allelic series); in the test with HOXB4 [2] it was 10 upbm affinity estimate (log intensity, higher = more binding, comparable within an allelic series).
CGGGCTGC: the binding signal in the test with HOXB4 [1] is 7.97 upbm affinity estimate (log intensity, higher = more binding, comparable within an allelic series); with HOXB4 [2], 7.82 upbm affinity estimate (log intensity, higher = more binding, comparable within an allelic series); with MSX2 [6], 9.39 upbm affinity estimate (log intensity, higher = more binding, comparable within an allelic series); with MSX2 [7] it was 9.57 upbm affinity estimate (log intensity, higher = more binding, comparable within an allelic series); in the test with PROP1 [9] it was 6.7 upbm affinity estimate (log intensity, higher = more binding, comparable within an allelic series); with PROP1 [10], 6.83 upbm affinity estimate (log intensity, higher = more binding, comparable within an allelic series). The binding signal with PROP1 [11] was 6.68 upbm affinity estimate (log intensity, higher = more binding, comparable within an allelic series); with MSX2 [8], 9.57 upbm affinity estimate (log intensity, higher = more binding, comparable within an allelic series).
Turning to GTCGATGA, the binding signal in the test with HOXB4 [1] is 9.83 upbm affinity estimate (log intensity, higher = more binding, comparable within an allelic series); with HOXB4 [2], 9.24 upbm affinity estimate (log intensity, higher = more binding, comparable within an allelic series).
In the case of AGACCCGA, the binding signal was 7.82 upbm affinity estimate (log intensity, higher = more binding, comparable within an allelic series) in the test with HOXB4 [1] and 7.69 upbm affinity estimate (log intensity, higher = more binding, comparable within an allelic series) with HOXB4 [2].
For AAATGTTA, the binding signal with HOXB4 [1] is 10.3 upbm affinity estimate (log intensity, higher = more binding, comparable within an allelic series); in the test with HOXB4 [2] it was 10.4 upbm affinity estimate (log intensity, higher = more binding, comparable within an allelic series).
Regarding CCAGTTGC, the binding signal was 7.75 upbm affinity estimate (log intensity, higher = more binding, comparable within an allelic series) with HOXB4 [1] and 7.61 upbm affinity estimate (log intensity, higher = more binding, comparable within an allelic series) with HOXB4 [2].
For AGGAGGAG, the binding signal is 7.49 upbm affinity estimate (log intensity, higher = more binding, comparable within an allelic series) in the test with HOXB4 [1] and 7.57 upbm affinity estimate (log intensity, higher = more binding, comparable within an allelic series) with HOXB4 [2].
Consider CTCCCGGC, for which the binding signal with HOXB4 [1] is 7.38 upbm affinity estimate (log intensity, higher = more binding, comparable within an allelic series); in the test with HOXB4 [2] it was 7.56 upbm affinity estimate (log intensity, higher = more binding, comparable within an allelic series); with ALX3 [12], 7.65 upbm affinity estimate (log intensity, higher = more binding, comparable within an allelic series); with HOXD13 [13] it was 9.46 upbm affinity estimate (log intensity, higher = more binding, comparable within an allelic series); with HOXD13 [14], 9.39 upbm affinity estimate (log intensity, higher = more binding, comparable within an allelic series); with ALX3 [15], 7.57 upbm affinity estimate (log intensity, higher = more binding, comparable within an allelic series). The binding signal with ALX3 [16] is 7.75 upbm affinity estimate (log intensity, higher = more binding, comparable within an allelic series); with HOXD13 [17], 9.4 upbm affinity estimate (log intensity, higher = more binding, comparable within an allelic series); with ALX3 [18] it was 7.74 upbm affinity estimate (log intensity, higher = more binding, comparable within an allelic series); with ALX3 [19], 7.67 upbm affinity estimate (log intensity, higher = more binding, comparable within an allelic series).
With CGGTCACG, the binding signal with HOXB4 [1] is 7.89 upbm affinity estimate (log intensity, higher = more binding, comparable within an allelic series); with HOXB4 [2], 7.75 upbm affinity estimate (log intensity, higher = more binding, comparable within an allelic series).
GTCCCAAC: the binding signal with HOXB4 [1] was 7.52 upbm affinity estimate (log intensity, higher = more binding, comparable within an allelic series); in the test with HOXB4 [2], 7.63 upbm affinity estimate (log intensity, higher = more binding, comparable within an allelic series).
GAATGAAC: the binding signal was 8.91 upbm affinity estimate (log intensity, higher = more binding, comparable within an allelic series) with HOXB4 [1] and 8.78 upbm affinity estimate (log intensity, higher = more binding, comparable within an allelic series) in the test with HOXB4 [2].
In the case of GGCTAATA, the binding signal with HOXB4 [1] was 11.6 upbm affinity estimate (log intensity, higher = more binding, comparable within an allelic series); with HOXB4 [2], 11.9 upbm affinity estimate (log intensity, higher = more binding, comparable within an allelic series).
On to ACGCAATA, for which the binding signal is 9.72 upbm affinity estimate (log intensity, higher = more binding, comparable within an allelic series) with HOXB4 [1] and 9.78 upbm affinity estimate (log intensity, higher = more binding, comparable within an allelic series) in the test with HOXB4 [2].
As for CGTCGTTA, the binding signal is 10.9 upbm affinity estimate (log intensity, higher = more binding, comparable within an allelic series) with HOXB4 [1] and 11 upbm affinity estimate (log intensity, higher = more binding, comparable within an allelic series) with HOXB4 [2].
Take ACAACGAT: the binding signal was 9.88 upbm affinity estimate (log intensity, higher = more binding, comparable within an allelic series) with HOXB4 [1] and 9.27 upbm affinity estimate (log intensity, higher = more binding, comparable within an allelic series) in the test with HOXB4 [2].
For GGACCGAC, the binding signal with HOXB4 [1] is 7.66 upbm affinity estimate (log intensity, higher = more binding, comparable within an allelic series); with HOXB4 [2], 7.41 upbm affinity estimate (log intensity, higher = more binding, comparable within an allelic series).
Consider CGAATCTC, for which the binding signal was 7.71 upbm affinity estimate (log intensity, higher = more binding, comparable within an allelic series) in the test with HOXB4 [1] and 7.74 upbm affinity estimate (log intensity, higher = more binding, comparable within an allelic series) with HOXB4 [2].
In the case of GCTGGCGA, the binding signal is 7.41 upbm affinity estimate (log intensity, higher = more binding, comparable within an allelic series) with HOXB4 [1] and 7.45 upbm affinity estimate (log intensity, higher = more binding, comparable within an allelic series) with HOXB4 [2].
Turning to AATACAAG, the binding signal with HOXB4 [1] is 9.55 upbm affinity estimate (log intensity, higher = more binding, comparable within an allelic series); with HOXB4 [2], 9.49 upbm affinity estimate (log intensity, higher = more binding, comparable within an allelic series).
Regarding CTACCGCC, the binding signal with HOXB4 [1] is 7.59 upbm affinity estimate (log intensity, higher = more binding, comparable within an allelic series); with HOXB4 [2], 7.48 upbm affinity estimate (log intensity, higher = more binding, comparable within an allelic series).
As for GCGCGGGA, the binding signal was 7.68 upbm affinity estimate (log intensity, higher = more binding, comparable within an allelic series) with HOXB4 [1]; 7.49 upbm affinity estimate (log intensity, higher = more binding, comparable within an allelic series) with HOXB4 [2]; 9.54 upbm affinity estimate (log intensity, higher = more binding, comparable within an allelic series) with MSX2 [6]; 9.49 upbm affinity estimate (log intensity, higher = more binding, comparable within an allelic series) with MSX2 [7]; 9.51 upbm affinity estimate (log intensity, higher = more binding, comparable within an allelic series) with MSX2 [8].
For AAGCCAAT, the binding signal in the test with HOXB4 [1] was 10.3 upbm affinity estimate (log intensity, higher = more binding, comparable within an allelic series); in the test with HOXB4 [2], 10.6 upbm affinity estimate (log intensity, higher = more binding, comparable within an allelic series).
As for CACGTGGG, the binding signal with HOXB4 [1] is 7.46 upbm affinity estimate (log intensity, higher = more binding, comparable within an allelic series); in the test with HOXB4 [2], 7.46 upbm affinity estimate (log intensity, higher = more binding, comparable within an allelic series).
Take CTGGGGGA: the binding signal was 7.75 upbm affinity estimate (log intensity, higher = more binding, comparable within an allelic series) in the test with HOXB4 [1]; 7.53 upbm affinity estimate (log intensity, higher = more binding, comparable within an allelic series) with HOXB4 [2]; 7.77 upbm affinity estimate (log intensity, higher = more binding, comparable within an allelic series) in the test with ALX3 [12]; 7.77 upbm affinity estimate (log intensity, higher = more binding, comparable within an allelic series) with ALX3 [15]; 7.72 upbm affinity estimate (log intensity, higher = more binding, comparable within an allelic series) in the test with ALX3 [16]; 7.67 upbm affinity estimate (log intensity, higher = more binding, comparable within an allelic series) in the test with ALX3 [18]. Besides, the binding signal with ALX3 [19] is 7.72 upbm affinity estimate (log intensity, higher = more binding, comparable within an allelic series).
Consider CTATTTGA, for which the binding signal in the test with HOXB4 [1] is 9.99 upbm affinity estimate (log intensity, higher = more binding, comparable within an allelic series); with HOXB4 [2] it was 9.85 upbm affinity estimate (log intensity, higher = more binding, comparable within an allelic series).
With ACTAATAA, the binding signal in the test with HOXB4 [1] was 12 upbm affinity estimate (log intensity, higher = more binding, comparable within an allelic series); with HOXB4 [2], 12.5 upbm affinity estimate (log intensity, higher = more binding, comparable within an allelic series); in the test with ALX3 [12], 8.53 upbm affinity estimate (log intensity, higher = more binding, comparable within an allelic series).

These data come from article PMC11006913.
